According to PubChem BioAssay AID624160 (National Center for Advancing Translational Sciences (NCATS), 2012):
The other results are listed elsewhere or left out. Results filed as inconclusive are left out. The source made the active and inactive calls. Calls follow the shape of the dose curve; as a rule, active = well fitted inhibition curve with a large enough effect; inconclusive = small, poorly fitted or top-dose-only effect; inactive = no such curve, though single readings can be large or run the other way.

Each compound was assayed against Histone-lysine N-methyltransferase 2A (Homo sapiens) (UniProt Q03164) (assay: qHTS Fluorescence Polarization (FP) Assay for Inhibitors of MLL CXXC domain - DNA interaction: Fluorescein FP). Conditions: MLL CXXC-DNA binding.
Chain of Histone-lysine N-methyltransferase 2A (Homo sapiens) (Q03164 whole entry, looked up, the tested form may be a part): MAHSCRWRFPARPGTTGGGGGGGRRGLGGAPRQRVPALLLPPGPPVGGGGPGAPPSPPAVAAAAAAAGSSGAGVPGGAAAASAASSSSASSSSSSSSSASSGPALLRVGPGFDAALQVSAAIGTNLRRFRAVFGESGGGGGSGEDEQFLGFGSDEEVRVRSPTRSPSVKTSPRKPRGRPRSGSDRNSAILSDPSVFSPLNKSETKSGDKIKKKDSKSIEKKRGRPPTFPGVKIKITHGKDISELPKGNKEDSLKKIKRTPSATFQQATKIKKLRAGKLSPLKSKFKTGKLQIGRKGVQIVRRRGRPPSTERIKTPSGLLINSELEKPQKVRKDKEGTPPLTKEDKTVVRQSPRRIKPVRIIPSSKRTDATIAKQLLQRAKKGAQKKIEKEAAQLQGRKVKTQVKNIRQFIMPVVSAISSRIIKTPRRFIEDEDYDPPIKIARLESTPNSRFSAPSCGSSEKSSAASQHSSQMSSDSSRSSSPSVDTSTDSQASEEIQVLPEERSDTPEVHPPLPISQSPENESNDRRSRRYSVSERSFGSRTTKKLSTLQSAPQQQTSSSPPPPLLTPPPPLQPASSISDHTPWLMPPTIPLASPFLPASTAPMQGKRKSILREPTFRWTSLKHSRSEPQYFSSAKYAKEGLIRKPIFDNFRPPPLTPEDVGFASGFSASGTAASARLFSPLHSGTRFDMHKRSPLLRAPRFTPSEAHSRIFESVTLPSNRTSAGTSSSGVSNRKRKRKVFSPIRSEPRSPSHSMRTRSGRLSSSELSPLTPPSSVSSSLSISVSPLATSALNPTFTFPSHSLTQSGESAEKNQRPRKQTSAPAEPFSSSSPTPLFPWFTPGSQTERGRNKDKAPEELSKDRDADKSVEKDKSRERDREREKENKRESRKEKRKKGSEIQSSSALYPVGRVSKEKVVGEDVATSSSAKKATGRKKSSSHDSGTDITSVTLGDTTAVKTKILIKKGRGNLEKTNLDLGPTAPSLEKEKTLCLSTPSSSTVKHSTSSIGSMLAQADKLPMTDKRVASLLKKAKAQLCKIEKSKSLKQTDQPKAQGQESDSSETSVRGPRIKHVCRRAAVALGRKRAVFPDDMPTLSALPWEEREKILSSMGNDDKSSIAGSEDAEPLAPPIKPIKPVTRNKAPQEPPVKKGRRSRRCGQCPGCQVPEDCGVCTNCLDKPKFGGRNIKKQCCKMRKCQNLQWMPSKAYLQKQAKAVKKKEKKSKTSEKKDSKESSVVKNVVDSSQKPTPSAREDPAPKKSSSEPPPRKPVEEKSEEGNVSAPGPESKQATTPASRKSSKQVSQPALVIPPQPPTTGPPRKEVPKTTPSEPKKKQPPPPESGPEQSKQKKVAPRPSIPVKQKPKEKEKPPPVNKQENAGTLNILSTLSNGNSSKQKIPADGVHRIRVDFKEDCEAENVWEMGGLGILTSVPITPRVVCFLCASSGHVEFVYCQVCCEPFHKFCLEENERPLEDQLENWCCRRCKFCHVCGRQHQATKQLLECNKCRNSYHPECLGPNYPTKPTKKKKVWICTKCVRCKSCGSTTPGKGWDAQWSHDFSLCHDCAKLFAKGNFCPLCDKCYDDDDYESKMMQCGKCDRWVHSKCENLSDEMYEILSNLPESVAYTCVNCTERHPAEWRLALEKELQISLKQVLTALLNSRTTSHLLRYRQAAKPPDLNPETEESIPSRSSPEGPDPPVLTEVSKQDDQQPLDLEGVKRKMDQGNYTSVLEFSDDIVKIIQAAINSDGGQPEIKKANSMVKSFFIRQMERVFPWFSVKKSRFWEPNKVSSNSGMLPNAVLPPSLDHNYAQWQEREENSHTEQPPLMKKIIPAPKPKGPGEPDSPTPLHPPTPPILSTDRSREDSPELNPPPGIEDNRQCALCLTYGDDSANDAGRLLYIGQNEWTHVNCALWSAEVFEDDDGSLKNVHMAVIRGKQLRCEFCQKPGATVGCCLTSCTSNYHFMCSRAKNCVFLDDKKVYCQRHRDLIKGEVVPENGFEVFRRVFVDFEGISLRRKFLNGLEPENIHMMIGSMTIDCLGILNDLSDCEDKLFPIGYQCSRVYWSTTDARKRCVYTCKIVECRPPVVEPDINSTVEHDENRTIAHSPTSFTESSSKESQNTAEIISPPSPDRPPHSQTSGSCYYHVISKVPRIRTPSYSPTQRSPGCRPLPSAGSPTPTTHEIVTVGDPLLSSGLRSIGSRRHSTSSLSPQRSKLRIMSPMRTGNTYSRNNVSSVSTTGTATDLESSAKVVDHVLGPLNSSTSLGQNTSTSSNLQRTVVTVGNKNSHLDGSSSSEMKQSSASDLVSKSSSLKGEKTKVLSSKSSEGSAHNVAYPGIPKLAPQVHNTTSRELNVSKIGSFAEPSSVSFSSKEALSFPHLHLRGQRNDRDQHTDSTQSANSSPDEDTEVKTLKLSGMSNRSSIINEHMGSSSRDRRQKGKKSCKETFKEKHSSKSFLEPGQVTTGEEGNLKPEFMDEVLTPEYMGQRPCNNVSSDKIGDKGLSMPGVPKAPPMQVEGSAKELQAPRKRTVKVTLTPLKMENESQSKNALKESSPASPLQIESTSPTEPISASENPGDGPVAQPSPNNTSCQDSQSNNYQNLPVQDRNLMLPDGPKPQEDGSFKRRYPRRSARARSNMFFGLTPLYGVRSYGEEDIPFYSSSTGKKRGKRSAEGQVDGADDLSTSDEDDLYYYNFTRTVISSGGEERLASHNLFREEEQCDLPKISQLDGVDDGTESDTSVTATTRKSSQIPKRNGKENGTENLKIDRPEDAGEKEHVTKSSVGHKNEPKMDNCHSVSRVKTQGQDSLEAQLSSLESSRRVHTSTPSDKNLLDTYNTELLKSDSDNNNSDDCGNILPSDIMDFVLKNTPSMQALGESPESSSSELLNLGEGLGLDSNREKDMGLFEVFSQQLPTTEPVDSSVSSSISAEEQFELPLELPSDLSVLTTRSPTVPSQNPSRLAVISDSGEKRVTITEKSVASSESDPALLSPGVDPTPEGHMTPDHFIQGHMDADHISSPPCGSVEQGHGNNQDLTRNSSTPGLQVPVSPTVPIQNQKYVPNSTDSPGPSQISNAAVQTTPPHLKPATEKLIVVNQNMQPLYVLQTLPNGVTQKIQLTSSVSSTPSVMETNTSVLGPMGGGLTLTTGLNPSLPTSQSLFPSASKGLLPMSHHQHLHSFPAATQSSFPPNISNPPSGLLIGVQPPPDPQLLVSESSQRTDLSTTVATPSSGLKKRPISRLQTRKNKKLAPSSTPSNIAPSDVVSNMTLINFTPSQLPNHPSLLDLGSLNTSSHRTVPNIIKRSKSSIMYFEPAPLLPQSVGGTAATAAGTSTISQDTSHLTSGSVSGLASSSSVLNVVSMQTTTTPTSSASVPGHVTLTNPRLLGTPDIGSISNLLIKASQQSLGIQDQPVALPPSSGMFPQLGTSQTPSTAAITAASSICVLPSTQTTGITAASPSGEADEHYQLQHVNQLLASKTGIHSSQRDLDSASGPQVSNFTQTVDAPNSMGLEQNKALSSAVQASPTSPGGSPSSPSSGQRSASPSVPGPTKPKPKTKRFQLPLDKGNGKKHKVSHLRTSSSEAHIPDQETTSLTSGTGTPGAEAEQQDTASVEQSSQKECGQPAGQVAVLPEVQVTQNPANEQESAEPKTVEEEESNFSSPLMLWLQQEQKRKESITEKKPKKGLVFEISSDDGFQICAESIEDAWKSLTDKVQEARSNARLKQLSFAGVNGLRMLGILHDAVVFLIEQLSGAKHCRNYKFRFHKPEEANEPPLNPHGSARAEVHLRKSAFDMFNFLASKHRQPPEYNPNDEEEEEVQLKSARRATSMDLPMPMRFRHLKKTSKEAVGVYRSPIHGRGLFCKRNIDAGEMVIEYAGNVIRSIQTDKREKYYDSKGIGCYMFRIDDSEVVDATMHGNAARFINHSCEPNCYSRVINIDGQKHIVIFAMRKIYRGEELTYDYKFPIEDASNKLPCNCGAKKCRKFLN
Description: The MLL (Mixed Lineage Luekemia) gene is involved in chromosomal translocation that results in either acute lymphoid leukemia (ALL) or acute myeloid leukemia (AML). Chromasomal translocation of MLL gene is responsible for the fusion of N-terminal MLL to more than 60 different partner genes in frame. Many of the MLL partner genes contain transcription activation domains or function as transcriptional activators. Despite the heterogeneity of fusion partners, the N-terminus of MLL fusion proteins always consists of the N-terminal menin binding motif and the CXXC domain. The MLL-CXXC domain specifically recognizes unmethylated CpG sequences of the HOX-A gene. Disruption of the MLL-CXXC and HOX-A gene interaction leads to down regulation of HOX-A gene expression and may potentially reverse leukemogenesis. We have miniaturized and optimized an in-vitro assay to screen for inhibitors of the MLL-CXXC domain and HOX-A DNA interaction, which could have utility in MLL fusion leukemias.
This is a hit validation assay that tests this hits identified in the primary screen in this secondary screen, using flurescein FP as a read-out.
NIH Molecular Libraries Probe Production Network [MLPCN]
NIH Chemical Genomics Center [NCGC]
PI Name: John Bushweller, University of Virgina
The affinity purified MLL-CXXC domain, unlabeled HOX-A9 DNA strand, fluorescein (FLSN) labeled HOX-A9 DNA strand were kindly supplied by the laboratory of Dr. John Bushweller, University of Virginia. All reagents were stored in single use aliquots at -80C.
Assay buffer: 50 mM TRIS-HCl pH 7.5, 50 mM NaCl, 1 mM DTT. Add 0.05% BSA prior to reaction setup.
1.Dispense 1 ul of a 7 uM MLL-CXXC solution prepared in assay buffer into column 1-48.
2.Transfer 23 nl of compounds and unlabeled HOX-A9 per well.
3.Incubate for 5 minutes at ambient.
4.Dispense 1ul of a 50 nM FLSN-HOX-A9 solution prepared in assay buffer into columns 1-48
5.Centrifuge for 30 seconds at 1000 RPM.
6.Incubate for 30 minutes at ambient.
7.Read using the Envision reader fluorescent polarization protocol.
Also: nearly all actives have a fitted effect of over 80% in size.
Potency is read from the fitted curve at half-maximal effect.

Potency, active:
CCOC(=O)/C(N=Nc1cc(C(=O)O)cc(C(=O)O)c1)=C(\O)CCl 6.33 µM
COc1ccc(-c2onc3ccc(C(C)=O)cc23)cc1 10 µM
COc1cc(/C=C2/C(=O)NN(c3ccc(F)cc3)C2=O)cc([N+](=O)[O-])c1O 71.1 µM
O=C1NN(c2ccccc2)C(=O)/C1=C/c1ccc(-c2cccc(C(=O)O)c2)o1 100 µM
COc1ccc(S(=O)(=O)/N=C2\C=C(NS(=O)(=O)c3ccccc3)C(=O)c3ccccc32)cc1 50.3 µM
